Nine sequences from paper PMC8384837, “Expanding the binding specificity for RNA recognition by a PUF domain” can be followed below.

Assay in all cases: yeast three-hybrid, YBZ-1, SC-Leu-His + 0.5 mM 3-AT, 4 days
Common to all, as to details: tags: N-Gal4 AD-HA kept; label: inside an RPR1-promoter hybrid RNA with tandem MS2 sites; ssRNA

One experiment concerns the target PUM1 PUF domain R8-LYF (Homo sapiens, UniProt Q14671 828-1176, N1122L;Q1126F). The gist of the method:
(§1)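 Pumilio-1 PUF domain libraries, randomized (NNK) at the three base-contacting residues of each repeat, were co-expressed with matching RNA elements from a centromeric plasmid in strain YBZ-1 (LexA–MS2 coat fusion, HIS3 reporter). Transformants were plated on SC-Leu (input) and SC-Leu-His + 0.5 mM 3-AT (selection) for four days, and repeat regions were PCR-amplified and Illumina-sequenced. The interaction score is the log2 change in variant frequency from input to selection, with pseudocount 1 where absent.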

Another experiment deals with PUM1 PUF domain R8-HWP (Homo sapiens, UniProt Q14671 828-1176, N1122H;Y1123W;Q1126P). The gist of the method:
as §1

The target of the next experiment is PUM1 PUF domain R2-LIM (Homo sapiens, UniProt Q14671 828-1176, N899L;Y900I;Q903M). The gist of the method:
as §1

Another experiment concerns the target PUM1 PUF domain R3-IWY (Homo sapiens, UniProt Q14671 828-1176, C935I;R936W;Q939Y). The gist of the method:
as §1

The next experiment concerns the target PUM1 PUF domain R1-RRI (Homo sapiens, UniProt Q14671 828-1176, S863R;Q867I). The gist of the method: as §1
Another experiment addresses PUM1 PUF domain R1-IWR (Homo sapiens, UniProt Q14671 828-1176, S863I;R864W;Q867R). The gist of the method:
as §1

In a further experiment the target is PUM1 PUF domain R5-HHH (Homo sapiens, UniProt Q14671 828-1176, C1007H;R1008H;Q1011H). The gist of the method: as §1
PUM1 PUF domain R5-HHH, sequence (Q14671 828-1176 C1007H/R1008H/Q1011H): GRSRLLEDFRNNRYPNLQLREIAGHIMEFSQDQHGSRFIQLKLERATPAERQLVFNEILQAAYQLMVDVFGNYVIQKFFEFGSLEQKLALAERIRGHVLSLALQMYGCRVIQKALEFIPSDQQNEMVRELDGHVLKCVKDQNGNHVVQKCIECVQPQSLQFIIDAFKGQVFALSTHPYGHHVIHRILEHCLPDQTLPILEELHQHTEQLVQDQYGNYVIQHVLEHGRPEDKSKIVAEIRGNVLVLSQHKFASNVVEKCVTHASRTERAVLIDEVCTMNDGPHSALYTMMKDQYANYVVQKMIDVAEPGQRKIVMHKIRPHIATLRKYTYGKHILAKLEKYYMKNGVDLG
The target in the next experiment is PUM1 PUF domain R5-QHV (Homo sapiens, UniProt Q14671 828-1176, C1007Q;R1008H;Q1011V). An outline of the steps: as §1
PUM1 PUF domain R5-QHV, sequence (Q14671 828-1176 C1007Q/R1008H/Q1011V): as the sequence (Q14671 828-1176 C1007H/R1008H/Q1011H) above, with H180Q, H184V counted along it
Experiment [1] addresses PUM1 PUF domain R2-VFQ R3-THE R4-TFR (Homo sapiens, UniProt Q14671 828-1176, N899V;Y900F;C935T;R936H;Q939E;N971T;H972F;Q975R). The gist of the method: as §1
The target in the next experiment is PUM1 PUF domain R5-TEE (Homo sapiens, UniProt Q14671 828-1176, C1007T;R1008E;Q1011E). The gist of the method: as §1
PUM1 PUF domain R5-TEE, sequence (Q14671 828-1176 C1007T/R1008E/Q1011E): as the sequence (Q14671 828-1176 C1007H/R1008H/Q1011H) above, with H180T, H181E, H184E counted along it

PUM1 PUF domain R3-IWY, sequence (Q14671 828-1176 C935I/R936W/Q939Y): as the sequence (Q14671 828-1176 C1007H/R1008H/Q1011H) above, with C108I, R109W, Q112Y, H180C, H181R, H184Q counted along it
PUM1 PUF domain R1-IWR, sequence (Q14671 828-1176 S863I/R864W/Q867R): as the sequence (Q14671 828-1176 C1007H/R1008H/Q1011H) above, with S36I, R37W, Q40R, H180C, H181R, H184Q counted along it
PUM1 PUF domain R1-RRI, sequence (Q14671 828-1176 S863R/Q867I): as the sequence (Q14671 828-1176 C1007H/R1008H/Q1011H) above, with S36R, Q40I, H180C, H181R, H184Q counted along it
PUM1 PUF domain R2-VFQ R3-THE R4-TFR, sequence (Q14671 828-1176 N899V/Y900F/C935T/R936H/Q939E/N971T/H972F/Q975R): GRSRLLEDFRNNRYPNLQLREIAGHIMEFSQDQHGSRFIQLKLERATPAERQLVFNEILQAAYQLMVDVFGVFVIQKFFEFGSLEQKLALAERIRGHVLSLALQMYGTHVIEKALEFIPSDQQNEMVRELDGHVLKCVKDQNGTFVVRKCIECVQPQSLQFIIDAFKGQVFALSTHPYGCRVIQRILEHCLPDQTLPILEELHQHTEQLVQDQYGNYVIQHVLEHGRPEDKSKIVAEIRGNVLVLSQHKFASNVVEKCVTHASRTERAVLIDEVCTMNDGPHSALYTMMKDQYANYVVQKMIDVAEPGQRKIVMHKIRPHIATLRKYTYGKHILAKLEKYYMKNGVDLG
PUM1 PUF domain R8-HWP, sequence (Q14671 828-1176 N1122H/Y1123W/Q1126P): as the sequence (Q14671 828-1176 C1007H/R1008H/Q1011H) above, with H180C, H181R, H184Q, N295H, Y296W, Q299P counted along it
PUM1 PUF domain R2-LIM, sequence (Q14671 828-1176 N899L/Y900I/Q903M): as the sequence (Q14671 828-1176 C1007H/R1008H/Q1011H) above, with N72L, Y73I, Q76M, H180C, H181R, H184Q counted along it
PUM1 PUF domain R8-LYF, sequence (Q14671 828-1176 N1122L/Q1126F): as the sequence (Q14671 828-1176 C1007H/R1008H/Q1011H) above, with H180C, H181R, H184Q, N295L, Q299F counted along it

As to “GGCUAGAACUAGUGGAUCCCCCGGCGCCCGGCGGCUCGAGCCCGGGUAAGCGUAAAUAGUCUGCAUGCCGCCGGGCGCCAUGCCUGCAGGUCGACUCUAGAAAACAUG”, the binding signal is 2.3 log2 enrichment (interaction score) with PUM1 PUF domain R8-LYF and 5.59 log2 enrichment (interaction score) in the experiment with PUM1 PUF domain R8-HWP.
Turning to “GGCUAGAACUAGUGGAUCCCCCGGCGCCCGGCGGCUCGAGCCCGGGUAAGUGUAAAGAGUCUGCAUGCCGCCGGGCGCCAUGCCUGCAGGUCGACUCUAGAAAACAUG”, the binding signal with PUM1 PUF domain R2-LIM is 3.94 log2 enrichment (interaction score).
Take “GGCUAGAACUAGUGGAUCCCCCGGCGCCCGGCGGCUCGAGCCCGGGUAAGUGUAAUUAGUCUGCAUGCCGCCGGGCGCCAUGCCUGCAGGUCGACUCUAGAAAACAUG”: the binding signal with PUM1 PUF domain R3-IWY was 3.36 log2 enrichment (interaction score).
As to “GGCUAGAACUAGUGGAUCCCCCGGCGCCCGGCGGCUCGAGCCCGGGUAAGUGUAAGUAGUCUGCAUGCCGCCGGGCGCCAUGCCUGCAGGUCGACUCUAGAAAACAUG”, the binding signal with PUM1 PUF domain R3-IWY is 1.76 log2 enrichment (interaction score).
Take “GGCUAGAACUAGUGGAUCCCCCGGCGCCCGGCGGCUCGAGCCCGGGUAAGUGUAAAUCGUCUGCAUGCCGCCGGGCGCCAUGCCUGCAGGUCGACUCUAGAAAACAUG”: the binding signal with PUM1 PUF domain R1-RRI is 3.61 log2 enrichment (interaction score); with PUM1 PUF domain R1-IWR, 2.56 log2 enrichment (interaction score).
As for “GGCUAGAACUAGUGGAUCCCCCGGCGCCCGGCGGCUCGAGCCCGGGUAAGUGUAAAUUGUCUGCAUGCCGCCGGGCGCCAUGCCUGCAGGUCGACUCUAGAAAACAUG”, the binding signal with PUM1 PUF domain R1-IWR is 1.52 log2 enrichment (interaction score).
Consider “GGCUAGAACUAGUGGAUCCCCCGGCGCCCGGCGGCUCGAGCCCGGGUAAGUGUUAAUAGUCUGCAUGCCGCCGGGCGCCAUGCCUGCAGGUCGACUCUAGAAAACAUG”, for which the values for the binding signal with PUM1 PUF domain R5-HHH and in the experiment with PUM1 PUF domain R5-QHV were 5.29 log2 enrichment (interaction score) and 3.88 log2 enrichment (interaction score), respectively.
As to “GGCUAGAACUAGUGGAUCCCCCGGCGCCCGGCGGCUCGAGCCCGGGUAAGUGUACGAAGUCUGCAUGCCGCCGGGCGCCAUGCCUGCAGGUCGACUCUAGAAAACAUG”, the binding signal in experiment [1] was 3.9 log2 enrichment (interaction score).
Take “GGCUAGAACUAGUGGAUCCCCCGGCGCCCGGCGGCUCGAGCCCGGGUAAGUGUGAAUAGUCUGCAUGCCGCCGGGCGCCAUGCCUGCAGGUCGACUCUAGAAAACAUG”: the binding signal in the experiment with PUM1 PUF domain R5-TEE is 3.25 log2 enrichment (interaction score).
